About 8,800 targets were measured; listed, in parts, are those with a hit and a random draw of the rest. About 0.5% of all pairs of compound and target were hits.
compound: CC(C)C1=C2N=C(C=C(N2N=C1)NCC3=CC=CC=C3)NCCCCCCN; assay: log2 fold change, soluble protein after heating vs DMSO (PISA); higher = thermal stabilisation; K562 lysate, 10 uM; active = over 0.2 and 3.5 SD of the protein, either way, in both replicates (recomputed)
In short: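 Quantification was by TMTpro 16plex LC-MS/MS with equalised channel sums, applied to the supernatant after 21,000xg for 90 min. Samples were crude K562 extract at 1 mg/mL protein in PBS pH 7.4 with 1 mM MgCl2, treated with 10 μM compound for 30 min, heated for 3 min across 48°C-58°C, pooled and brought to 0.5% NP-40 at 4°C. Values are log-two fold changes in thermal stability relative to solvent controls, from duplicates.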

Sequence of UniProt Q8IWC1 (Q8IWC1 whole entry, looked up): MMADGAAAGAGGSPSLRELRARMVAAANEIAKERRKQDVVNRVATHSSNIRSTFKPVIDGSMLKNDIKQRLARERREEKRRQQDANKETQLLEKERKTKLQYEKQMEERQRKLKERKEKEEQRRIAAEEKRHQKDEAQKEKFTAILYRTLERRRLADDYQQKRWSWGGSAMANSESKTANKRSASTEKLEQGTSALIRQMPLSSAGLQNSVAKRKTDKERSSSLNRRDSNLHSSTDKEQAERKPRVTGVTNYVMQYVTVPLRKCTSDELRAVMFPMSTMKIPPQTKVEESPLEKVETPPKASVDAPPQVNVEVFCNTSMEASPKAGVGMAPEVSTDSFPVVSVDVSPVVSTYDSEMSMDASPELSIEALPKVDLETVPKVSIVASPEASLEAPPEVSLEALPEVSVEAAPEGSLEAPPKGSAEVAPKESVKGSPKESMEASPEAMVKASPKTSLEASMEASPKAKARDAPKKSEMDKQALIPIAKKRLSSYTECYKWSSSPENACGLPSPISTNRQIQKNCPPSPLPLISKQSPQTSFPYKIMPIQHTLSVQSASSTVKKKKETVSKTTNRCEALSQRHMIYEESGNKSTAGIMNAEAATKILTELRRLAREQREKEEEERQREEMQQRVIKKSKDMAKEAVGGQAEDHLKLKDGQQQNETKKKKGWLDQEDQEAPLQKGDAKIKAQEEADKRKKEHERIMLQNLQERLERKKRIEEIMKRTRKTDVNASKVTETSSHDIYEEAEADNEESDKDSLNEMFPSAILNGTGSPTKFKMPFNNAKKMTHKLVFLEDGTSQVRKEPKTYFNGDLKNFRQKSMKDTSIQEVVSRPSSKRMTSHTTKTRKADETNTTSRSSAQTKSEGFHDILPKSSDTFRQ
Sequence of UniProt Q8WV92 (Q8WV92 whole entry, looked up): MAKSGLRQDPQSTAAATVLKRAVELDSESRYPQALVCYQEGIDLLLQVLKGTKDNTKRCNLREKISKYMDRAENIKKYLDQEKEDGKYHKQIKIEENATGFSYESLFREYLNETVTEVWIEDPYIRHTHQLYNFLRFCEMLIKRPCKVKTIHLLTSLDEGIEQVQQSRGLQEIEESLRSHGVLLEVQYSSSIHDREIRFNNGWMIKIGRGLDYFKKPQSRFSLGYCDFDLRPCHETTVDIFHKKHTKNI
Sequence of UniProt O14880 (O14880 whole entry, looked up): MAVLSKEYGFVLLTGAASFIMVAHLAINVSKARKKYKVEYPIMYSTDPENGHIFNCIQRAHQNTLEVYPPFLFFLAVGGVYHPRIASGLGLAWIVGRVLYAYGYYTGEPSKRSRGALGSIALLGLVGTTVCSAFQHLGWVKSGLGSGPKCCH
Sequence of UniProt Q9H8H3 (Q9H8H3 whole entry, looked up): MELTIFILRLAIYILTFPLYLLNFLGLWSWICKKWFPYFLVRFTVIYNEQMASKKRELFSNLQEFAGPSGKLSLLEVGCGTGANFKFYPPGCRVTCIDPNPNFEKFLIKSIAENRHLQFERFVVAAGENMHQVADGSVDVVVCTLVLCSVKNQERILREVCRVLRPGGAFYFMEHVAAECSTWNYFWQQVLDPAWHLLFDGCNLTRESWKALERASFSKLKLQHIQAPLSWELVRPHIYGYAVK
Sequence of UniProt P46734 (P46734 whole entry, looked up): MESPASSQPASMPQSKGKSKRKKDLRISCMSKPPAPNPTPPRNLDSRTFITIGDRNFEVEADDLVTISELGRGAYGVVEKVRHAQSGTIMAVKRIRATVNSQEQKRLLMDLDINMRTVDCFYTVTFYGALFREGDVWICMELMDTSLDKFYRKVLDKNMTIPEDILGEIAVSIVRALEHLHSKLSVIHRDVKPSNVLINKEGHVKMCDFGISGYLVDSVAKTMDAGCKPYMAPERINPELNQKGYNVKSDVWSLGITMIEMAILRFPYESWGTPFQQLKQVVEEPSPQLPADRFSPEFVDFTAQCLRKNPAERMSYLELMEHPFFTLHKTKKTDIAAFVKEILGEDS
Sequence of UniProt O95239 (O95239 whole entry, looked up): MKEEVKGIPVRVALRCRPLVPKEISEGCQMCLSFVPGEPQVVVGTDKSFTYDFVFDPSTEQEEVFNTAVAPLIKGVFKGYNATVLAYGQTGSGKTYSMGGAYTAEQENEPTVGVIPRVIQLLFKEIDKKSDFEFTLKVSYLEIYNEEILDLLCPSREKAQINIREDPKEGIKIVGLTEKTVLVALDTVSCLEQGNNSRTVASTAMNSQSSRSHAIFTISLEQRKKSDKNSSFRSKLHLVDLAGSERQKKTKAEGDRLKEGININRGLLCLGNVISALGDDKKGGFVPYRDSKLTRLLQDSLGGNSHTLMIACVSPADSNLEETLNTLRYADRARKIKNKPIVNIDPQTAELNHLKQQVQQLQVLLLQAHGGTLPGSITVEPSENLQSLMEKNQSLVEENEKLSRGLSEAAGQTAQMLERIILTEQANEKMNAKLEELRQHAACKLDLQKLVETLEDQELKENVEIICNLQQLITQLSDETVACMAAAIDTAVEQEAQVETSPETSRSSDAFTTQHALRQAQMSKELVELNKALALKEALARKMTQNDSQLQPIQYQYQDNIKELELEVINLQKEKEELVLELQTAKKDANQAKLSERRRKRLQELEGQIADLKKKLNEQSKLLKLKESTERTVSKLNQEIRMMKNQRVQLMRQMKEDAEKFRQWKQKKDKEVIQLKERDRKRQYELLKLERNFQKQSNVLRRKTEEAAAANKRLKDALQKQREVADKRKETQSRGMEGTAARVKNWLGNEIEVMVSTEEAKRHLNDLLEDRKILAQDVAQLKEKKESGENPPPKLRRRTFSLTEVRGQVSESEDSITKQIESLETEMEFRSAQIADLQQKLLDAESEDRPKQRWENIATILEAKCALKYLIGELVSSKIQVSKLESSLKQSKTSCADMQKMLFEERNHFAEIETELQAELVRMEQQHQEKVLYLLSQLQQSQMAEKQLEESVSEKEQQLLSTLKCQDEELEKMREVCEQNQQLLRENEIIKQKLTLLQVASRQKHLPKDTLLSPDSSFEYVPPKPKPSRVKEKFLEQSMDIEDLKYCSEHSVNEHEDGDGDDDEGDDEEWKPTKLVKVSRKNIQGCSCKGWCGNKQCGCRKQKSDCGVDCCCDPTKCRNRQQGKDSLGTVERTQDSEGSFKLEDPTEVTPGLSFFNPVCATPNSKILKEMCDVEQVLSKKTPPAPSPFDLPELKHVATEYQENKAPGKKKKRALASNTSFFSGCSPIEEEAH
Sequence of UniProt Q86V48 (Q86V48 whole entry, looked up): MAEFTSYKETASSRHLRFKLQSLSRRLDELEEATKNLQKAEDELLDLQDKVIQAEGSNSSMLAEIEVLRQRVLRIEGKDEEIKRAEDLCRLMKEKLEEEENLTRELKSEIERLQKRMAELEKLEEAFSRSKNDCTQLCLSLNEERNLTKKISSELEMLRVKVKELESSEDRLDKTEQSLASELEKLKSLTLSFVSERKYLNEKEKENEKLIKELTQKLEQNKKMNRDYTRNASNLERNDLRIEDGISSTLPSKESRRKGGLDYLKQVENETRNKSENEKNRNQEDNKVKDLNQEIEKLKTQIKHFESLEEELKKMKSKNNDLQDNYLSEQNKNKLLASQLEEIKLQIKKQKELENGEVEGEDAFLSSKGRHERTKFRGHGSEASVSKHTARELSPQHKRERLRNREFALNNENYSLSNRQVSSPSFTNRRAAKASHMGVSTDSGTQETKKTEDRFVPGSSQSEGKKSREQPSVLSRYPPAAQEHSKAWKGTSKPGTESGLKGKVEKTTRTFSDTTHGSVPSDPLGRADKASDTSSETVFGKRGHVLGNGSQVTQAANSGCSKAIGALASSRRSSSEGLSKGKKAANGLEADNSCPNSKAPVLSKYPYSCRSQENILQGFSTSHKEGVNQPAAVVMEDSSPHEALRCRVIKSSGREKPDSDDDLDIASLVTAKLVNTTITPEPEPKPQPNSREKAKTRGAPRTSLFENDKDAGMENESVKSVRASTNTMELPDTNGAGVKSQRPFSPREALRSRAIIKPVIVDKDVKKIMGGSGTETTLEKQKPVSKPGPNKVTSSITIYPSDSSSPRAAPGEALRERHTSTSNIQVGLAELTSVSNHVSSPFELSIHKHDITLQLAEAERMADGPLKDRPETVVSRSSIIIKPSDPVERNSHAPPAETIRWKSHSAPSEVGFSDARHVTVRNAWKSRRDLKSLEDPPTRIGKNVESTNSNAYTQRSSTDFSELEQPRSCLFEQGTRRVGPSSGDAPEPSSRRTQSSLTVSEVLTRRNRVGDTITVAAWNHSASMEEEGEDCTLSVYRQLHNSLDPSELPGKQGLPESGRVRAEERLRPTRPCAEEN
Sequence of UniProt Q9H0B6 (Q9H0B6 whole entry, looked up): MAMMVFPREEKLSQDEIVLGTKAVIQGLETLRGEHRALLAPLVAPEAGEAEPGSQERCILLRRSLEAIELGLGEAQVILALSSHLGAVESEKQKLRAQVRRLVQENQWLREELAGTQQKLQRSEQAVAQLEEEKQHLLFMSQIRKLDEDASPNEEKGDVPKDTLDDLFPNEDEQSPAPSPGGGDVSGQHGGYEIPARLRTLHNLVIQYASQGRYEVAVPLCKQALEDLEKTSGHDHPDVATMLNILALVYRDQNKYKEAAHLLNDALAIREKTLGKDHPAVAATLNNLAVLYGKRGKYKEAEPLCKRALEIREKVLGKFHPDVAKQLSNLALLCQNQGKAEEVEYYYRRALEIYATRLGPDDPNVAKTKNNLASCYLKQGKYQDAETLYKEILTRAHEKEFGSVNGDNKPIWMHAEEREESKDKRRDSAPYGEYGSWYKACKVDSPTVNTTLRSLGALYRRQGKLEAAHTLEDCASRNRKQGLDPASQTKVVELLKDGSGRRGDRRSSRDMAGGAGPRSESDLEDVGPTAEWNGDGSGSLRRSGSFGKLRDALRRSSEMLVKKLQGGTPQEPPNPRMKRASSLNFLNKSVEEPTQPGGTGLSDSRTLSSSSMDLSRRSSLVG

log2 fold change, inactive:
MED16 (UniProt Q9Y2X0) -0.014, LAP3 (UniProt P28838) 0, LUZP1 (UniProt Q86V48) 0.016, KSR1 (UniProt Q8IVT5) -0.025, LTN1 isoform 3 (UniProt O94822) 0.079, MAP2K3 isoform 3 (UniProt P46734) -0.15, MRPL46 (UniProt Q9H2W6) -0.064, MCU (UniProt Q8NE86) -0.055, KIF14 (UniProt Q15058) 0.017, KIF15 (UniProt Q9NS87) 0.01, MAP3K4 (UniProt Q9Y6R4) -0.039, LIMS1 isoform 3 (UniProt P48059) -0.036, KIF11 (UniProt P52732) 0.007, KIFC1 (UniProt Q9BW19) -0.012, MAT2B (UniProt Q9NZL9) -0.002, MFF isoform 2 (UniProt Q9GZY8) -0.052, KPNA2 (UniProt P52292) 0.009, MED8 isoform 2 (UniProt Q96G25) 0.006, MAPK8 isoform 3 (UniProt P45983) 0.035, MGST3 (UniProt O14880) -0.009, KIF4A (UniProt O95239) -0.002, MPP1 (UniProt Q00013) 0.02, MAP4 (UniProt E7EVA0) 0.036, LARS2 (UniProt Q15031) -0.027, LIMK2 isoform 3 (UniProt P53671) 0.008, KPNA4 (UniProt O00629) 0.019, MAP7D3 (UniProt Q8IWC1) -0.22, METTL7A (UniProt Q9H8H3) 0.017, LYN (UniProt P07948) 0, LUC7L (UniProt Q9NQ29) 0.056, LYSMD3 (UniProt Q7Z3D4) -0.045, KRR1 (UniProt Q13601) -0.04, METTL2A (UniProt Q96IZ6) 0.018, MARK3 (UniProt P27448) 0.041, MLH1 (UniProt P40692) -0.018, KLC2 (UniProt Q9H0B6) -0.001, MCCC1 (UniProt Q96RQ3) -0.014, MAPK3 (UniProt P27361) -0.033, MITD1 (UniProt Q8WV92) 0.024

— the supplement of paper PMC10849652
